Assay outcomes as filed in PubChem.
Dicer inh – human Dicer pre-microRNA cleavage inhibition. z-score at 25 µM. cat-ELCCA pre-miR-21 Dicer processing, chemiluminescence; stronger effect = higher value. 6% of 47,000 active. AID 1347074; in the data active means z-score above about 3, passing the limit was not always enough;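 further: higher signal means more uncleaved substrate so more Dicer inhibition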
Target sequence (Q9UPY3 whole entry, looked up): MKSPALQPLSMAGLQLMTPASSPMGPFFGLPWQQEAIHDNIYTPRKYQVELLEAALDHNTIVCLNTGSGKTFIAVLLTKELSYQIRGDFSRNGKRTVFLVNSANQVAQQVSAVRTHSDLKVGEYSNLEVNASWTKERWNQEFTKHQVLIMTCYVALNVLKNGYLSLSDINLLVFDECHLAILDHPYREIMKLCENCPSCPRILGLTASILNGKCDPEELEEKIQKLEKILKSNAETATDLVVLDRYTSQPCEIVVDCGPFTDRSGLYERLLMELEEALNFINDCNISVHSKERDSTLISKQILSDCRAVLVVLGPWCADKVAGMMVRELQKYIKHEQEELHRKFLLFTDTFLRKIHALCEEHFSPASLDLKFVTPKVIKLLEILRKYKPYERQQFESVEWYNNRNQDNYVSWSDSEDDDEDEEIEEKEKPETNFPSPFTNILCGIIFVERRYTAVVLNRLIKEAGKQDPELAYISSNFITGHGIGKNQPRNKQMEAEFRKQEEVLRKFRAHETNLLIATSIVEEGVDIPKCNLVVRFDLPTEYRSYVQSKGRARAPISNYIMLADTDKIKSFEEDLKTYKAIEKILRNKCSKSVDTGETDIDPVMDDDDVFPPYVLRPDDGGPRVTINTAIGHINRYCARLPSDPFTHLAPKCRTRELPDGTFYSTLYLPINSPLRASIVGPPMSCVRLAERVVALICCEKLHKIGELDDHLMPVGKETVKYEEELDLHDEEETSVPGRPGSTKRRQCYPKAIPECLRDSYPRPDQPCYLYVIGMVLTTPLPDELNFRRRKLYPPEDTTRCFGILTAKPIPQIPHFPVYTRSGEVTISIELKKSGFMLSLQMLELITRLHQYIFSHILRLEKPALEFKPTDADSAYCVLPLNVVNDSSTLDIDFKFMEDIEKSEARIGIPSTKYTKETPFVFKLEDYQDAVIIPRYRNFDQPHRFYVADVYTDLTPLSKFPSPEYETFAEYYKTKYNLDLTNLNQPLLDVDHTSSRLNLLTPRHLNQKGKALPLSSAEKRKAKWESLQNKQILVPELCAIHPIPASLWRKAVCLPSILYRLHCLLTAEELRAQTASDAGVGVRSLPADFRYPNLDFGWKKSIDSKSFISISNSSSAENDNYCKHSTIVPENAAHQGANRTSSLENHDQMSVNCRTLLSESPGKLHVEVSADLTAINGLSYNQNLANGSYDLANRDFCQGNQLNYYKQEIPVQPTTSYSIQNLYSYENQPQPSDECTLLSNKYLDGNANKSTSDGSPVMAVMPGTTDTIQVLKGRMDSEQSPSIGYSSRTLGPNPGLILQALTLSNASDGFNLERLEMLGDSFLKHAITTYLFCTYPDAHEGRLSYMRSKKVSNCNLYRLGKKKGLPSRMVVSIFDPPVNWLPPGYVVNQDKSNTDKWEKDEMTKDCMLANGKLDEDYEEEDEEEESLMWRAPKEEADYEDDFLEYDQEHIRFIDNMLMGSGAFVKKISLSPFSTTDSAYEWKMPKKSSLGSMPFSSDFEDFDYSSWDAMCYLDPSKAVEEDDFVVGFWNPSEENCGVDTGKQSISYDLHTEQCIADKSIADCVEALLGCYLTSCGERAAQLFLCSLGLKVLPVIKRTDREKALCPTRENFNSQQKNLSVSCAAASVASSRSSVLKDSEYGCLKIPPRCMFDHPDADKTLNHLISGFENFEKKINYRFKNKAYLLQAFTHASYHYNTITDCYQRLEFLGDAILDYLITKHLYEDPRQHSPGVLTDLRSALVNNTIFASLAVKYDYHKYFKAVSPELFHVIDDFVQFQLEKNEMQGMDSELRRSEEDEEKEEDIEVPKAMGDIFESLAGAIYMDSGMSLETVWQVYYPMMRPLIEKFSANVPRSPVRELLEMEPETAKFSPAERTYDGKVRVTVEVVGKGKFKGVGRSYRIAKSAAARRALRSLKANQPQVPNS
Numbers stand for hits. Only a selection was taken, and hits are over-represented in it overall.

`CCOC(=O)c1c(N)sc2c1CCC2` gave Dicer inh inactive.
For Cc1ccc(C(=O)N2CCN(c3ncnc4cc(-c5ccc(C(C)(C)C)cc5)sc34)CC2)cc1 the results were Dicer inh inactive.
`CC1=C(C(=O)OC(C)C)C(c2ccncc2)C2=C(CC(c3ccccc3)CC2=O)N1` (stereo not given) gave Dicer inh inactive.
COCCOC(=O)Cn1nnc2sc3c(c2c1=O)CCCC3 was read as Dicer inh inactive.
Screening c1ccc2c(CN3CCN(Cc4ccncc4)CC3)c[nH]c2c1 returned Dicer inh inactive.
Screening Cc1cc(C)c2nc(NCc3ccccc3O)sc2c1 returned Dicer inh inactive.
`COC(=O)C1=C(C)NC2=C(C(=O)CC(c3ccccc3)C2)C1c1ccccc1Cl` (stereo not given) gave Dicer inh inactive.
Screening C=CCOc1ccc(/C(O)=C2/C(=O)C(=O)N(CCOC)C23C(=O)N(C)c2ccccc23)cc1C (stereo not given) returned Dicer inh inactive.
FC(F)(F)c1cccc(Nc2ncnc3c2nnn3Cc2ccccc2)c1 was read as Dicer inh inactive.
Cc1cc(C)c2nc(NC3=NC(c4ccccc4)CC(=O)N3)nc(C)c2c1 (stereo not given) was read as Dicer inh 3.5.
`COCCOC(=O)C1=C(C)NC2=C(C(=O)CC(C)(C)C2)C1c1ccc(OC)cc1` (stereo not given) gave Dicer inh inactive.
Screening CC(=O)Nc1ccc(O)c(C(=O)CC(=O)c2ccccc2)c1 returned Dicer inh inactive.
Screening CCCSc1nc(N2CCCC2)c2c(c1C#N)CC(C)(C)OC2 returned Dicer inh 3.6.
CCOc1ncnc2c1sc1nc(C)cc(C)c12 was read as Dicer inh inactive.
`COc1ccc(O)c(C2=NN3C(C2)c2cccc(OC)c2OC3c2ccncc2)c1` (stereo not given) gave Dicer inh 6.2.
Brc1ccc(CN2CCN(Cc3ccco3)CC2)cc1 was read as Dicer inh 4.55.
For Cc1cccc(C)c1OCC(O)Cn1cnc2ccccc21 (stereo not given) the results were Dicer inh inactive.
`CCOC(=O)c1nc(-c2ccccc2)sc1C(=O)OCC` gave Dicer inh inactive.
`O=C(O)CCSc1cccc(C(F)(F)F)c1` gave Dicer inh inactive.
Screening O=C(NCc1c(Cl)cccc1Oc1ccccc1)c1ccc2c(c1)OCC2 returned Dicer inh inactive.
Screening CSc1nc(/N=C/N(C)C)n(-c2c(Cl)cc(Cl)cc2Cl)n1 returned Dicer inh inactive.
Screening CC1CCc2c(sc3nnn(CC(=O)NC4CCCCC4)c(=O)c23)C1 (stereo not given) returned Dicer inh inactive.
For CCOC(=O)C1C(=O)NC(N2CCN(CC)CC2)=NC1c1ccco1 (stereo not given) the results were Dicer inh inactive.
Screening Cc1ccc(S(=O)(=O)Nc2cc(C)ccc2C)cc1 returned Dicer inh inactive.
Nc1ccc(Sc2nc3ccccc3s2)cc1 was read as Dicer inh 5.2.
Screening CCOC(=O)C1=C(C)NC2=C(C(=O)CC(c3ccccc3)C2)C1c1cccc(Br)c1 (stereo not given) returned Dicer inh 5.36.
`Cc1nc(-c2ccc(Cl)cc2)c(-c2ccccc2)s1` gave Dicer inh inactive.
Screening O=C(O)C1CC(=O)N(Cc2ccc(F)cc2)C1 (stereo not given) returned Dicer inh inactive.
`Oc1ccccc1C1Nc2ccccc2-c2nc3ccccc3n21` (stereo not given) gave Dicer inh inactive.
`CCN(CC)c1ccc(NC(=O)C2CCC(C)(C(=O)O)C2(C)C)cc1` (stereo not given) gave Dicer inh inactive.
Screening Cn1c(-c2ccc(F)cc2)cnc1NCc1ccc(Br)cc1 returned Dicer inh inactive.
`COc1ccc(-c2cc(C(=O)N/N=C/c3ccc([N+](=O)[O-])cc3)c3ccc(C)cc3n2)cc1OC` gave Dicer inh inactive.
Cc1nnc(N2C(=O)C(O)=C(C(=O)c3cccs3)C2c2ccc(C(C)(C)C)cc2)s1 (stereo not given) was read as Dicer inh inactive.
For COC(=O)Cn1nnc(N2CCOCC2)n1 the results were Dicer inh inactive.
For Clc1ccc(-c2ncc(-c3ccc(Br)cc3)o2)cc1 the results were Dicer inh inactive.
Cc1ccccc1-c1nc(-c2ccc(Cl)cc2)no1 was read as Dicer inh inactive.
`c1ccc2sc(Cc3nc4ccccc4s3)nc2c1` gave Dicer inh inactive.
`CCCNS(=O)(=O)c1ccc(OC)c(-c2nnc3c4ccccc4c(C)nn23)c1` gave Dicer inh inactive.
For CN(C)CC1=C(Cl)c2ccccc2S1(=O)=O the results were Dicer inh inactive.
CN(C)CCCN1C(=O)C(=O)/C(=C(/O)c2ccc(S(=O)(=O)N(C)C)cc2)C1c1cccnc1 (stereo not given) was read as Dicer inh inactive.
CCOC(=O)Cn1c(-c2ccco2)nc(-c2ccccc2)c1-c1ccccc1 was read as Dicer inh inactive.
For O=C1NC(=S)/C(=C/c2ccccc2O)S1 the results were Dicer inh inactive.
For Cc1ccccc1Cn1c(SCc2nn[nH]n2)nc2c1c(=O)n(C)c(=O)n2C the results were Dicer inh 3.47.
`O=C1CCC(=O)N1CNc1ccc(Cl)cc1` gave Dicer inh 4.
Cc1ccc(O)c(C2=NN3C(C2)c2cc(Cl)ccc2OC3c2cccnc2)c1 (stereo not given) was read as Dicer inh inactive.
For COc1cc(C2c3c(oc4ccccc4c3=O)C(=O)N2c2ccccn2)ccc1OCc1ccccc1 (stereo not given) the results were Dicer inh inactive.
`Nc1ccccc1C(=O)NNc1cc(Cl)cc(Cl)c1` gave Dicer inh inactive.
For CCCCSC1=C(C#N)C(=O)NC(c2ccc(O)cc2)S1 (stereo not given) the results were Dicer inh inactive.
For COc1cc(C2Oc3ccccc3C3CC(c4ccccc4O)=NN32)ccc1O (stereo not given) the results were Dicer inh 11.
Screening N#Cc1cnn(-c2ccccc2)c1NC(=O)CSc1nnc(-c2ccc(Cl)cc2)o1 returned Dicer inh inactive.
`Cc1cc(-n2[nH]nnc2=S)ccc1Br` gave Dicer inh inactive.
For Nc1ccc(-c2nc3ccc(C(=O)O)cc3s2)cc1 the results were Dicer inh inactive.
`CC(C)CCCC(C)C1CCC2C3CCC4=C/C(=N/NC(=S)Nc5ccc(F)cc5)CCC4(C)C3CCC12C` (stereo not given) gave Dicer inh inactive.
Cc1cc(OCc2nc(-c3ccncc3)no2)ccc1Cl was read as Dicer inh inactive.
`O=C(Nc1ccc(OC(F)(F)F)cc1)Nc1nc(-c2ccc(F)c(F)c2)cs1` gave Dicer inh inactive.
Screening CCOC(=O)c1c(NC(=O)c2ccco2)sc2c1CCCCC2 returned Dicer inh 5.7.
`Cc1ccc(-c2cnc(NCc3ccc(Br)cc3)n2C)cc1` gave Dicer inh 3.3.
